This is an account of results in PubChem BioAssay (NCATS).

SMILES strings stand for the structures. Inconclusive results are not listed. Where a call stands in place of a potency, no number is given. Activity calls are given as the source filed them. The call rests on the fitted dose curve; in most records, active means well fitted inhibition curve with a large enough effect; inconclusive means small, poorly fitted or top-dose-only effect; inactive means flat fitted curve, though single readings scatter.
Potency means the concentration at half of the fitted maximal effect.

This assay deals with astro (control astrocytes). The assay can be described thus: Drug repurposing screens with cells derived from glioblastoma tumor samples (AID 1345199). Further: nearly all actives have a fitted effect of over 40% in size. The conditions noted are these: viability, ATP luminescence, 48 h; series mostly up to 45.9 µM. As to the method:
CD133+ cells were isolated from GBM patient biopsies and cultured as neurospheres. Neurospheres from four patients were used to screen the NCATS pharmaceutical collection (NPC) library of approved drugs and bioactive compounds. […] The neurospheres were incubated with drugs for 48 hours in 1536-well format, then assayed with an ATP content cell viability assay. […] These hits were cherry picked to confirm activity in the four original GBM lines screened plus three other slower growing GMB lines (unable to yield enough cells for a full primary screen). Variable activities of the confirmed primary hits in the different GBM patient lines were observed. The patient line 206 responded to the greatest number of compounds and line 923 responded to the least amount of active compounds.
In the case of `CC1(C)O[C@@H]2C[C@H]3[C@@H]4CCC5=CC(=O)CC[C@]5(C)[C@@]4(F)[C@@H](O)C[C@]3(C)[C@]2(C(=O)CCl)O1`, the Potency result is “inactive”.

Regarding `CCCCc1nc(Cl)c(CO)n1Cc1ccc(-c2ccccc2-c2nn[nH]n2)cc1`, the Potency result was “inactive”.

On to `COc1cc(C=C2CCC/C(=C\c3ccc(O)c(OC)c3)C2=O)ccc1O`, for which the Potency was 20 µM (active).

As to `O=C1c2ccccc2C(=O)C1c1ccccc1`, the Potency entry is “inactive”.

For `Oc1ccc(Cl)c2cccnc12`, the Potency result is “inactive”.

With `COc1ccc(CN2CCN(C(c3ccc(F)cc3)c3ccc(F)cc3)CC2)c(OC)c1OC`, the Potency is 35.5 µM (active).

Consider `Cc1c(N(C)CS(=O)(=O)O)c(=O)n(-c2ccccc2)n1C`, for which the Potency result is “inactive”.

As for `CO/N=C1\CN(c2nc3c(cc2F)c(=O)c(C(=O)O)cn3C2CC2)CC1CN` (stereo not given), the Potency entry is “inactive”.

As to `c1ccc(OCc2ccc(CCCN3CCOCC3)cc2)cc1`, the Potency result is “inactive”.

`Cc1cc(N)c2cc(NC(=O)Nc3ccc4nc(C)cc(N)c4c3)ccc2n1`: the Potency is 35.5 µM (active).

Consider `CN1C(CCl)Nc2cc(Cl)c(S(N)(=O)=O)cc2S1(=O)=O` (stereo not given), for which the Potency result is “inactive”.

With `Cc1ccc(C(=O)C(C)CN2CCCCC2)cc1` (stereo not given), the Potency entry was “inactive”.

Regarding `O=C1OC2(c3ccc(O)cc3Oc3cc(O)ccc32)c2ccccc21`, the Potency entry was “inactive”.

In the case of `CC(=O)[C@H]1CC[C@H]2[C@@H]3C[C@H](C)C4=CC(=O)CC[C@]4(C)[C@H]3[C@@H](O)C[C@]12C`, the Potency entry was “inactive”.

Turning to `C[C@H](CCC(=O)O)[C@H]1CC[C@H]2[C@@H]3C(=O)C[C@@H]4CC(=O)CC[C@]4(C)[C@H]3CC(=O)[C@]12C`, the Potency result was “inactive”.

For `CN=C(NC#N)Nc1ccc(C2=NNC(=O)CC2C)cc1` (stereo not given), the Potency entry was “inactive”.

On to `COCc1c(C(C)C)nc(C(C)C)c(/C=C/[C@@H](O)C[C@@H](O)CC(=O)O)c1-c1ccc(F)cc1`, for which the Potency was 0.1 µM (active).

`Nc1cc(Cl)c(NC2=NCCN2)c(Cl)c1`: the Potency result is “inactive”.

In the case of `C[C@@H]1C[C@H]2[C@@H]3C[C@H](F)C4=CC(=O)C(Cl)=C[C@]4(C)[C@@]3(F)[C@@H](O)C[C@]2(C)[C@@]1(O)C(=O)CO`, the Potency entry is “inactive”.

For the molecule `CCCCCCCCCCCCCCCCOP(=O)([O-])OCC[N+](C)(C)C`, the Potency result was “inactive”.

In the case of `C[C@H](O)C(=O)Nc1c(I)c(C(=O)NC(CO)CO)c(I)c(C(=O)NC(CO)CO)c1I`, the Potency entry was “inactive”.

For the molecule `CCCCS(=O)(=O)N[C@@H](Cc1ccc(OCCCCC2CCNCC2)cc1)C(=O)O`, the Potency result is “inactive”.

Turning to `NCCC(O)(P(=O)(O)O)P(=O)(O)O`, the Potency entry is “inactive”.

For the molecule `CCOc1ccc(NC(=O)CC(C)O)cc1` (stereo not given), the Potency result was “inactive”.

Take `Nc1nc2ncc(CNc3ccc(C(=O)N[C@@H](CCC(=O)O)C(=O)O)cc3)nc2c(=O)[nH]1`: the Potency entry was “inactive”.

For `CCCCC1=NC2(CCCC2)C(=O)N1Cc1ccc(-c2ccccc2-c2nn[nH]n2)cc1`, the Potency entry was “inactive”.

Regarding `CCOC(=O)OC(C)OC1=C(C(=O)Nc2ccccn2)N(C)S(=O)(=O)c2ccccc21` (stereo not given), the Potency result is “inactive”.

As to `CN(C)CCOc1ccccc1Cc1ccccc1`, the Potency entry is “inactive”.

As to `CN=C(NC#N)NCCSCc1csc(N=C(N)N)n1`, the Potency entry was “inactive”.

Consider `CCCCOc1cc(C(=O)NCCN(CC)CC)c2ccccc2n1`, for which the Potency entry was “inactive”.

Consider `C=C1C[C@H]2[C@@H]3C=C(C)C4=CC(=O)CC[C@]4(C)[C@H]3CC[C@]2(C)[C@@]1(OC(C)=O)C(C)=O`, for which the Potency entry was “inactive”.

Consider `Cc1ncc(CSSCc2cnc(C)c(O)c2CO)c(CO)c1O`, for which the Potency result is “inactive”.

As to `COc1cccc(OC)c1C(=O)N[C@@H]1C(=O)N2[C@@H]1SC(C)(C)[C@@H]2C(=O)O`, the Potency result was “inactive”.

On to `CN1CCN(C(c2ccccc2)c2ccccc2)CC1`, for which the Potency entry was “inactive”.

For the molecule `CN(C)CCCOc1nn(Cc2ccccc2)c2ccccc12`, the Potency entry is “inactive”.

As to `CC(CCc1ccccc1)NCC(O)c1ccc(O)c(C(N)=O)c1` (stereo not given), the Potency result was “inactive”.

As to `O=C(OCC(O)CO)c1ccccc1Nc1ccnc2cc(Cl)ccc12` (stereo not given), the Potency entry was “inactive”.

Take `CC(=O)Oc1ccc(C(=C2CCCCC2)c2ccc(OC(C)=O)cc2)cc1`: the Potency entry was “inactive”.

For `Cc1cc(=O)n(-c2ccccc2)n1C`, the Potency result is “inactive”.

Take `CC[C@@H](CO)NCCN[C@@H](CC)CO`: the Potency result was “inactive”.
